Laboratory results published in the supplement of paper PMC10338343.
± gives the standard deviation.

Test system: MILI (PIWIL2) piRISC loaded with L1MC piRNA (26 nt);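 further: 1 nM active piRISC with 0.1 nM target library at 33 °C single turnover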
Experiment: pre-steady-state target cleavage rate (min^-1); guide: L1MC piRNA 5'p-UAACUAAAUACUAUGCAAGCUGUAGG; higher = faster piRNA-guided slicing of the target
Conditions: auxiliary factor: none (no GTSF1)
Procedure, shortened: (§1)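 A burst-and-steady-state fit was used to obtain the pre-steady-state cleavage rate. The input data were sequencing reads of uncleaved targets, normalised to depth and to weakly complementary targets, from a […] transcribed, DNA-blocked target RNA library mixed with 1 nM active affinity-purified piRISC holding one synthetic guide, with or without 500 nM GTSF1 partner protein, in HEPES–potassium acetate buffer at 33 °C for 0–8 or 0–960 min. Three trials were pooled and k3 was capped at 0.0001 min^-1.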

| Sequence | pre-steady-state target cleavage rate |
| --- | --- |
| UCCUGGAACAGCUUGCAUAGUAUUUAGUUU [g2:g23:cont:t1U] | 0.0155 ± 0.0044 |
| UCCUGGAUGACCUUGGAUAGUAUUUAGUUA | 0.00594 ± 0.0024 |
| UCCUGGAUGUCGUUCGCAUAGUAUUUAGUUA | 0.00567 ± 0.0028 |
| UCCUGCUAGAGGUUGCAUAGUAUUUAGUUA | 0.0085 ± 0.0026 |
| UCCUCCUGACAGCUUGCAUAGUAUUUAGUUA | 0.00896 ± 0.0026 |
| UCCUGGAACAGCUUGCAUAGUAUUGUAGUUA | 0.00351 ± 0.0026 |
| UCCUGCUACAGCUUCGCAUAGUAUUUAGUUA | 0.00637 ± 0.0021 |
| UCCUCCUACAGCUUUCAUAGUAUUUAGUUA | 0.00664 ± 0.002 |
| UCCUGGUACAGCUCUGCAUAGUAUUUAGUUA | 0.00792 ± 0.0029 |
| UCCUCCUACAGCUUGCAUAGUAAAUAGUUA | 0.00285 ± 0.0028 |
| UCCUCCUACAGCUUGCAUAGUAUUUAGUAUA | 0.00757 ± 0.0027 |
| UCCUCGAUCAGCUUGCAUAGUAUUUAGUUA | 0.0102 ± 0.0027 |
| UCCUGGAUGAGCUUGCAUAGUAUUCAGUUA | 0.00552 ± 0.0023 |
| UCCUGGAUCUGCUUGCAUAGUAUAUAGUUA | 0.00587 ± 0.0024 |
| UCCUCCUAGAGCUUGCAUAGUAUUUAGUAA | 0.00313 ± 0.0024 |
| UCCUGCUACAGCUGUGCAUAGUAUUUAGUUA | 0.0081 ± 0.0032 |

Test system: EfPiwi piRISC loaded with L1MC piRNA (26 nt)
Experiment: pre-steady-state target cleavage rate (min^-1); auxiliary factor: 500 nM Ephydatia muelleri Gtsf1; guide: L1MC piRNA 5'p-UAACUAAAUACUAUGCAAGCUGUAGG; MIWI and MILI are mouse PIWI proteins and EfPiwi is from a freshwater sponge; tags in brackets are library labels; higher = faster piRNA-guided slicing of the target
Conditions: not given
Procedure, shortened: as §1

| Sequence | pre-steady-state target cleavage rate |
| --- | --- |
| UCCUGCUACUGCUUGCAUAGUAUUUUGUUA | 0.0061 ± 0.0024 |
| UCCUCCUUCAGGUUGCAUAGUAUUUAGUUA | 0.0528 ± 0.012 |
| UCCUGGAUCAGCUUCAUAGUAUUUAGUUA | 0.00789 ± 0.0033 |
| UCCUGGUACAGCUUGCAUAGUAUUUAGUUG [g2:g24:cont:t1G] | 0.0182 ± 0.0065 |
| UCCUGGAUGACGUUGCAUAGUAUUUAGUUA | 0.00512 ± 0.0026 |
| UCCUCCUACAGGAAGCAUAGUAUUUAGUAA | 0.00397 ± 0.0031 |
| UCCUCCAACAGCUUGCAUAGUAAUUAGUUA | 0.0103 ± 0.0047 |
| UCCUGGAUCACCUAGCAUAGUAUUUAGUUA | 0.00614 ± 0.004 |
| UCCUGCUACAGCUUGGAUAGUAUUAAGUUA | 0.0066 ± 0.0018 |
| UCCUGCUACAGCUUGCAUAGUAUUUAGUCA | 0.00386 ± 0.0017 |
| UCCUGGAACAGCUACCAUAGUAUUUAGUUA | 0.00309 ± 0.0026 |
| UCCUCCUACAGUCUUGCAUAGUAUUUAGUUA | 0.0171 ± 0.006 |
| UCCUGGAUGUACUUGCAUAGUAUUUAGUUA | 0.00383 ± 0.0029 |
| UCCUGCUACUGCUUGGAUAGUAUUUAGUUA | 0.0111 ± 0.0029 |
| UCCUCCUACAGCUUGCAUAGUCAUUUAGUUA | 0.00268 ± 0.0025 |
| UCCUCCUCCAGCUUGCAUAGUAUUUAGUUA | 0.194 ± 0.056 |
| UCCUGGAUCAGCAUGCAAAGUAUUUAGUUA | 0.0037 ± 0.0031 |
| UCCUCCUACAGCUUGCAUAGUAUCUUAGUUA | 0.0254 ± 0.011 |
| UCCUGGUACUAGCUUGCAUAGUAUUUAGUUA | 0.00885 ± 0.0038 |
| UCCUGGAUCAGGUUGCAUAGUAUUUAGUUA | 0.0232 ± 0.0061 |

| Sequence | pre-steady-state target cleavage rate |
| --- | --- |
| UCCUGGAUCACCUUGCAUAGUAAUUAGUUA | 0.123 ± 0.049 |
| UCCUGGAUGAGCUUGCCUAGUAUUUAGUUA | 0.00623 ± 0.0037 |
| UCCUGGAACAUGCUUGCAUAGUAUUUAGUUA | 0.0178 ± 0.0057 |
| UCCUGCUUCUGCUUGCAUAGUAUUUAGUUA | 0.0112 ± 0.0038 |
| UCCUGGAACAGCUUGCAUAGUAUUUAGUUU [g2:g23:cont:t1U] | 0.0156 ± 0.0055 |
| UCCUGGAUGACCUUGGAUAGUAUUUAGUUA | 0.00325 ± 0.0032 |
| UCCUGGAUGUCGUUCGCAUAGUAUUUAGUUA | 0.00486 ± 0.0031 |
| UCCUGCUAGAGGUUGCAUAGUAUUUAGUUA | 0.00977 ± 0.0027 |
| UCCUCCUGACAGCUUGCAUAGUAUUUAGUUA | 0.0255 ± 0.008 |
| UCCUGGAACAGCUUGCAUAGUAUUGUAGUUA | 0.00741 ± 0.0027 |
| UCCUGCUACAGCUUCGCAUAGUAUUUAGUUA | 0.0225 ± 0.0071 |
| UCCUCCUACAGCUUUCAUAGUAUUUAGUUA | 0.00691 ± 0.0022 |
| UCCUGGUACAGCUCUGCAUAGUAUUUAGUUA | 0.0139 ± 0.0042 |
| UCCUCCUACAGCUUGCAUAGUAAAUAGUUA | 0.00735 ± 0.0032 |
| UCCUCCUACAGCUUGCAUAGUAUUUAGUAUA | 0.00856 ± 0.0035 |
| UCCUCGAUCAGCUUGCAUAGUAUUUAGUUA | 0.121 ± 0.023 |
| UCCUGGAUGAGCUUGCAUAGUAUUCAGUUA | 0.00256 ± 0.0023 |
| UCCUGGAUCUGCUUGCAUAGUAUAUAGUUA | 0.0643 ± 0.018 |
| UCCUCCUAGAGCUUGCAUAGUAUUUAGUAA | 0.00608 ± 0.0021 |
| UCCUGCUACAGCUGUGCAUAGUAUUUAGUUA | 0.00927 ± 0.0026 |
